According to PubChem BioAssay (NCI):
About 83,000 compounds went through this panel and 20% of them were active in at least one assay; those are over-represented in the sample as a whole.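 Method: cells in 96-well plates; compound added at one concentration; 48 h incubation; percent growth measured; values under 10 scored active.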

Experiments:
Assay in all cases: NCI-60 one-dose screen, 48 h (100 = growth as untreated, 0 = no growth, -100 = all killed)
Conditions in all cases: 10 µM unless noted
DU-145 prostate = test system: DU-145 prostate
K-562 leukemia = test system: K-562 leukemia
MALME-3M melanoma = test system: MALME-3M melanoma
MDA-MB-231 breast = test system: MDA-MB-231 breast
RXF 393 renal = test system: RXF 393 renal
SF-268 CNS = test system: SF-268 CNS
SF-295 CNS = test system: SF-295 CNS
SF-539 CNS = test system: SF-539 CNS
UACC-257 melanoma = test system: UACC-257 melanoma
M14 melanoma = test system: M14 melanoma
HCT-15 colon = test system: HCT-15 colon
HT29 colon = test system: HT29 colon
SNB-75 CNS = test system: SNB-75 CNS
SNB-19 CNS = test system: SNB-19 CNS
U251 CNS = test system: U251 CNS
PC-3 prostate = test system: PC-3 prostate
SK-MEL-5 melanoma = test system: SK-MEL-5 melanoma
UACC-62 melanoma = test system: UACC-62 melanoma
LOX IMVI melanoma = test system: LOX IMVI melanoma
SK-MEL-28 melanoma = test system: SK-MEL-28 melanoma

Measured: growth

O=C1COCCN1c1ccc(Nc2nc(Cl)nc(N3CCOCC3)n2)cc1
inactive: DU-145 prostate 102% | K-562 leukemia 100% | MALME-3M melanoma 96.3% | MDA-MB-231 breast 103% | RXF 393 renal 92.4% | SF-268 CNS 99.4% | SF-295 CNS 94.4% | SF-539 CNS 96.5% | UACC-257 melanoma 98.2% | M14 melanoma 98.2% | HCT-15 colon 91.8% | HT29 colon 89.4% | SNB-75 CNS 89.7% | SNB-19 CNS 95.9% | U251 CNS 101% | PC-3 prostate 96.8% | SK-MEL-5 melanoma 100% | UACC-62 melanoma 96% | LOX IMVI melanoma 93.8% | SK-MEL-28 melanoma 101%

O=C(Oc1ccc(Cl)cc1[N+](=O)[O-])Oc1ccc(Cl)cc1[N+](=O)[O-]
inactive: DU-145 prostate 116% | K-562 leukemia 90.2% | MALME-3M melanoma 135% | MDA-MB-231 breast 126% | RXF 393 renal 124% | SF-268 CNS 105% | SF-295 CNS 119% | SF-539 CNS 109% | UACC-257 melanoma 107% | M14 melanoma 109% | HCT-15 colon 106% | HT29 colon 107% | SNB-75 CNS 108% | SNB-19 CNS 115% | U251 CNS 99% | PC-3 prostate 88.5% | SK-MEL-5 melanoma 120% | UACC-62 melanoma 113% | LOX IMVI melanoma 111% | SK-MEL-28 melanoma 106%

CSc1nc(N)c(N=Nc2ccc(S(=O)(=O)Nc3nnc(C)s3)cc2)c(=O)[nH]1
inactive: DU-145 prostate 101% | K-562 leukemia 138% | MALME-3M melanoma 109% | MDA-MB-231 breast 103% | RXF 393 renal 110% | SF-268 CNS 101% | SF-295 CNS 133% | SF-539 CNS 109% | UACC-257 melanoma 117% | M14 melanoma 101% | HCT-15 colon 109% | HT29 colon 104% | SNB-75 CNS 107% | SNB-19 CNS 103% | U251 CNS 119% | PC-3 prostate 97.5% | SK-MEL-5 melanoma 104% | UACC-62 melanoma 94.3% | LOX IMVI melanoma 118% | SK-MEL-28 melanoma 108%

COc1cc(C)cc2oc3oc(=O)c(-c4nc5ccccc5s4)cc3c(=O)c12
inactive: DU-145 prostate 98.8% | K-562 leukemia 99.8% | MALME-3M melanoma 94% | MDA-MB-231 breast 95.1% | RXF 393 renal 77.5% | SF-268 CNS 96.6% | SF-295 CNS 98.9% | SF-539 CNS 83.7% | UACC-257 melanoma 109% | M14 melanoma 99% | HCT-15 colon 102% | HT29 colon 103% | SNB-75 CNS 79.3% | SNB-19 CNS 92.9% | U251 CNS 93.4% | PC-3 prostate 94.1% | SK-MEL-5 melanoma 99.5% | UACC-62 melanoma 67.7% | LOX IMVI melanoma 94.1% | SK-MEL-28 melanoma 93.2%
